The sample as a whole holds a higher share of hits than the screen did.
IMPase cell inh = qHTS Assay for Identifying the Cell-Membrane Permeable IMPase Inhibitors | CHO-M1 cells, IP1 accumulation, HTRF TR-FRET ratio | inhibition (IP1 accumulation), % at 46.1 µM | 120,000 tested, under 10 active; active = well fitted curve in the direction sought with a large enough effect in the signal ratio, not every such curve was filed as active; inconclusive = small, poorly fitted or top-dose-only effect, or a change in a side signal; inactive = no such curve, though single readings can be large or run the other way; the % refers to the signal ratio;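 also: cells stimulated with carbachol in lithium chloride buffer; plate controls were DMSO basal wells for no effect and reference inhibitor wells for full effect; higher means more IMPase inhibition seen as more IP1 and lower FRET ratio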
Target sequence (P97697 whole entry, looked up): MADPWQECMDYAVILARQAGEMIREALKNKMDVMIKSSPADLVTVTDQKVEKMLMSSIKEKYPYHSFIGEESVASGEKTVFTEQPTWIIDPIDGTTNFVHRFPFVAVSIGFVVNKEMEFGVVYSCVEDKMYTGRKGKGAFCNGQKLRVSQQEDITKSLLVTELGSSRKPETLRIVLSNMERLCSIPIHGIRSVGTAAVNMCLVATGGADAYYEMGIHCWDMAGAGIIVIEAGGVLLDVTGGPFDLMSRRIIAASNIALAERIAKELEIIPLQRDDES
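Elevated IP1 in lysates lowers TR-FRET signal (665/620 ratio and 620 channel reported). Cells were CHO-M1, given carbachol (50 uM as added) plus 50mM LiCl, pH 7.4, 30 min, 37C; compounds titrated up to 46 uM; AC50 by Hill equation.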
IMPase Li cell = qHTS Assay for Identifying the Cell-Membrane Permeable IMPase Inhibitors: Potentiation with Lithium. Potency, µM (doses to about 59.4 µM), for the others: at the highest dose activity, negative = IMPase inhibition, usual class: inhibitors. actives 0.35% (n = 210,000). CHO-M1 cells, IP1 TR-FRET (IP-One), carbachol + lithium;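 also: IP1 builds up when IMPase is blocked and the TR-FRET signal falls; potency is read from the fitted curve at half-maximal effect; plate controls were basal vehicle for no effect and high inhibitor control for full effect; nearly all actives have a fitted effect of over 50% in size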
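Lithium-sensitised IP1 accumulation assay; M1-expressing CHO cells treated 30 min at 37C with compound. Competitive antibody detection by time-resolved FRET followed a 10 min room-temperature lysis step.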
NPSR antagonist = qHTS Assay for Antagonists of the Neuropeptide S Receptor: cAMP Signal Transduction; Potency, µM (titrated, usually from 38.3 µM), without a hit: at the highest dose activity change, negative = inhibition, usual class: inhibitors; actives 1% (n = 220,000); Q6W5P4; CHO-NPSR cells, cAMP TR-FRET, antagonist mode; also: potency is read from the fitted curve at half-maximal effect; nearly all actives have a fitted effect of over 50% in size
Target sequence (Q6W5P4 whole entry, looked up): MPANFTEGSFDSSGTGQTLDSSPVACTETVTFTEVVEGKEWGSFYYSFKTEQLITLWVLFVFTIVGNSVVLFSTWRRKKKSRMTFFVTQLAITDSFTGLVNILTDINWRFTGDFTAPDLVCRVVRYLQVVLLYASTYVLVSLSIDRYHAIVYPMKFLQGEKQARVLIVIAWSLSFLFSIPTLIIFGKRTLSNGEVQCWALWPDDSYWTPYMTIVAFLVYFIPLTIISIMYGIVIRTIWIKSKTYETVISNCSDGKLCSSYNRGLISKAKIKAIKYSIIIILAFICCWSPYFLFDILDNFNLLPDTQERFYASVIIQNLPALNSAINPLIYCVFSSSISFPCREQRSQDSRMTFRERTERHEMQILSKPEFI
* marks the source's active call; other numbers are inactive results; [ ] = remark or other dose. Unless noted, calls follow the shape of the dose curve; as a rule, active = well fitted curve in the direction sought with a large enough effect; inconclusive = small, poorly fitted or top-dose-only effect, or another doubt; inactive = no such curve, though single readings can be large; an effect the other way counts as inactive or inconclusive. Unless noted, % is scaled to controls: 0 for no effect and ±100 for the full control effect.

`COc1ccccc1C1CC(c2cccs2)=Nc2ccccc2S1` (centres undefined) gave IMPase cell inh 5.7, IMPase Li cell 44.1%[38.3 µM] and NPSR antagonist -27.6%[46.1 µM].
For CCN1/C(=C2\OC(=S)N(C)C2=O)Sc2ccccc21 the results were IMPase cell inh -7.2, IMPase Li cell 11.2µM* and NPSR antagonist -10.3%[46.1 µM].
COc1c2c(nc3ccccc13)O[C@@H]([C@@](C)(O)CO)C2 was read as IMPase cell inh -2.3.
CCCCCn1c(Sc2nc3ccccc3s2)nc2c1c(=O)[nH]c(=O)n2C was read as IMPase cell inh 0.6, IMPase Li cell 12.6µM* and NPSR antagonist -25.3%[46.1 µM].
Screening COc1ccc(NC(=O)Nc2ccon2)c(OC)c1 returned NPSR antagonist -10.2%.
For CCCCC(=O)Nc1nc(C)c(C(C)=O)s1 the results were IMPase cell inh 8.1, IMPase Li cell 5.6%[38.3 µM] and NPSR antagonist 0.9%[46.1 µM].
`Cc1ccc(C(O)(C(=O)NN(C(=O)c2ccccc2)c2ccccc2)c2ccc(C)cc2)cc1` gave IMPase cell inh 3.6, IMPase Li cell 14.1% and NPSR antagonist -29.4%.
Screening CC(C)(C)C1C/C(=C/c2ccccn2)C(=O)/C(=C/c2ccccn2)C1 (centres undefined) returned IMPase Li cell 30.6% and NPSR antagonist 2µM*.
For CC(=O)c1sc(NC(=O)COc2ccc(Cl)cc2Cl)nc1C the results were IMPase Li cell 10µM* and NPSR antagonist inconclusive.
CCOC(=O)c1[nH]c(C)c(C(=O)OCC)c1C was read as IMPase cell inh 12.4, IMPase Li cell 15.2%[38.3 µM] and NPSR antagonist -14.6%[46.1 µM].
Screening COc1cc(CC(=O)OCn2nnc3ccccc3c2=O)cc(OC)c1OC returned IMPase Li cell -1.6% and NPSR antagonist 13.7%.
Screening CC[C@H]1C2=C3C(CC[C@H]4C(OCc5ccc(F)cc5C(F)(F)F)OC[C@](C)([C@@H]34)N(C(=O)OC(C)(C)C)C2)C2COC(=O)OCC21 (some centres undefined) returned IMPase Li cell -7.2%.
For CCC(=O)O[C@@]1(C(=O)CCl)C(C)CC2C3CCC4=CC(=O)C=C[C@@]4(C)[C@]3(F)C(O)C[C@]21C (some centres undefined) the results were IMPase Li cell -0.6%.
CC#CCN1c2ccccc2[C@]23C[C@@H](C(=O)OC)N(S(=O)(=O)c4c(C)noc4C)C2=NC(C(=O)OC)=C(C(=O)OC)[C@H]13 was read as IMPase Li cell -6.9%.
For COc1cccc(/C=N/n2c(N)c(S(=O)(=O)c3cccs3)c3nc4ccccc4nc32)c1 the results were IMPase cell inh 4.3, IMPase Li cell -4.8%[38.3 µM] and NPSR antagonist -3.5%[46.1 µM].
Screening COC(=O)c1ccc(N2CCN(CC(=O)c3ccc(-c4ccccc4)cc3)CC2)c([N+](=O)[O-])c1 returned IMPase cell inh 9.6, IMPase Li cell -6.6%[38.3 µM] and NPSR antagonist -14.1%[46.1 µM].
CCOc1cccc(-c2nnc(SCC(=O)Nc3ccc(OC)c(OC)c3)n2N)c1 was read as IMPase cell inh 0.1, IMPase Li cell 1.2%[38.3 µM] and NPSR antagonist -19.4%[46.1 µM].
Screening COc1cccc(CNc2cccc(C(F)(F)F)c2)c1O returned IMPase Li cell 8.6% and NPSR antagonist -13.8%.
COc1ccc(S(=O)(=O)CCc2nnc(NC(=O)c3cccs3)s2)cc1 was read as IMPase cell inh inconclusive, IMPase Li cell inconclusive and NPSR antagonist -9.7%[46.1 µM].
For Cc1ccccc1C(=O)NN(C)c1nc2ccccc2nc1C(F)(F)F the results were IMPase cell inh 2.5, IMPase Li cell 5.62µM* and NPSR antagonist 13.2%[46.1 µM].
For CCN(CC)CCCC(C)Nc1nc(C)cc(Nc2ccc3nc(C)cc(N)c3c2)n1 (centres undefined) the results were IMPase Li cell 6.4%.
CCCCCCCC[N+](CCCCCCCC)(CCCCCCCC)CCCCCCCC was read as IMPase Li cell 22.6%.
For CCOC(=O)/C(C#N)=C/c1cc(C)n(-c2ccccc2)c1C the results were IMPase cell inh 12.5, IMPase Li cell 5.8%[38.3 µM] and NPSR antagonist -10.0%[46.1 µM].
c1ccc(Sc2cnc3ccccc3n2)cc1 was read as IMPase cell inh inconclusive, IMPase Li cell 12.6µM* and NPSR antagonist -6.6%[46.1 µM].
Screening O=C(Nc1nc(-c2ccccc2)c(-c2ccccc2)s1)c1ccc(S(=O)(=O)N2CCCC2)cc1 returned IMPase cell inh 4.7, IMPase Li cell 6.9% and NPSR antagonist 2.5%[46.1 µM].
Cc1cccc(Cn2c(=O)n(CCCC(=O)NCc3ccccc3Cl)c(=O)c3ccccc32)c1 was read as IMPase cell inh 1.7.
Screening CC1=NN2C(=N)/C(=C\c3cc(C)n(-c4cccc(C)c4)c3C)C(=O)N=C2S1 returned NPSR antagonist 12.6µM*.
`CCCCn1c(NC(=O)c2ccccc2Cl)c(C#N)c2nc3ccccc3nc21` gave IMPase cell inh -10.2, IMPase Li cell -22.1%[38.3 µM] and NPSR antagonist 10µM*.
`CCc1ccc(Cn2nnc(C(=O)Nc3ccc(OC)cc3OC)c2N)cc1` gave IMPase cell inh 0.5, IMPase Li cell -5.5%[38.3 µM] and NPSR antagonist -5.7%[46.1 µM].
CN(C)Cc1ccccc1-c1nc(NCc2cccs2)c2ccccc2n1 was read as IMPase Li cell 5.5%.
Screening O=C1C(NS(=O)(=O)c2cccs2)=C(N2CCN(c3cccc(C(F)(F)F)c3)CC2)C(=O)c2ccccc21 returned IMPase cell inh 4.8, IMPase Li cell 25.3%[38.3 µM] and NPSR antagonist 10µM*.
CCOc1ccc(Cn2nnc(C(=O)NCc3ccc(OC)cc3)c2N)cc1 was read as IMPase cell inh inconclusive, IMPase Li cell 11.2µM* and NPSR antagonist -39.2%.
For CCc1nnc(NC(=O)CSc2nc(-c3ccc(F)cc3)cc(-c3ccccc3)c2C#N)s1 the results were IMPase cell inh -17.5 and NPSR antagonist 7.94µM*.
`Cc1cccc(CSc2cccc3cccnc23)c1` gave IMPase cell inh -1.1, IMPase Li cell -5.2%[38.3 µM] and NPSR antagonist 3.16µM*.
CCN(CC)CCCC(C)n1c(-c2ccccc2)nc2c(NCCOC)nc(C)nc21 (centres undefined) was read as IMPase Li cell 10.9%.
For N#C/C(=C/c1ccc(N2CCCCC2)cc1)c1cccc(F)c1 the results were IMPase cell inh 13.4, IMPase Li cell 2.6% and NPSR antagonist -19.4%.
Cc1ccc(NC(=O)c2ccco2)c([N+](=O)[O-])c1 was read as IMPase Li cell -0.9% and NPSR antagonist 13.2%.
For CCN1C(=O)/C(=C/C=C2\C=CN(CC)c3ccccc32)SC1=S the results were IMPase cell inh 1.6, IMPase Li cell 102.8% and NPSR antagonist 3.16µM*.
`CCCCC(=O)O[C@]1(C(=O)CO)[C@H](C)C[C@H]2[C@@H]3CCC4=CC(=O)C=C[C@]4(C)[C@@]3(F)[C@@H](O)C[C@@]21C` gave IMPase Li cell -8.4%.
`O=c1c2oc3ccccc3c2[nH]c(=S)n1-c1ccc(F)cc1` gave IMPase Li cell 11.2µM* and NPSR antagonist 10µM*.
Cc1cc(C)cc(-n2c(C)cc(C=C(C#N)C#N)c2C)c1 was read as IMPase cell inh -0.1, IMPase Li cell 10µM* and NPSR antagonist -18.8%[46.1 µM].
For N.N.N.N.N.N.N.N.N.N.N.N.N.N.O.O.[Cl-].[Cl-].[Cl-].[Cl-].[Cl-].[Cl-].[Ru].[Ru].[Ru] the results were IMPase Li cell 9.9% and NPSR antagonist inconclusive.
Cc1ccc(/C(C#N)=C\c2ccc(N3CCOCC3)o2)cc1 was read as IMPase cell inh 4.4, IMPase Li cell 24.7% and NPSR antagonist inconclusive.
